Values joined by “and” are separate entries in the source; they are usually repeats but may differ in a detail not shown here. Identical values can stand only once. Results filed as inconclusive are left out. Entries that show only a call come without a potency. Some structures have more than one record in an assay (separate samples or runs), and their calls can disagree. Active and inactive are the calls of the source. Calls come from the whole dose curve; as a rule, active = well fitted curve in the direction sought with a large enough effect; inconclusive = small, poorly fitted or top-dose-only effect, or another doubt; inactive = no such curve, though single readings can be large; an effect the other way counts as inactive or inconclusive.
Experiments:
[1] = Primary qHTS for inhibitors of nuclear receptor binding SET domain protein 2 (NSD2) in an isogenic RCH-ACV NSD2 p.E1099K mutant (9B) (AID 1645876); note: nearly all actives have a fitted effect of over 70% in size; note: potency is the fitted concentration of half-maximal effect
[2] = target: Rap guanine nucleotide exchange factor 3 (Homo sapiens) (UniProt O95398); test: Confirmatory qHTS for antagonist of cAMP-regulated guanine nucleotide exchange factor 3 (EPAC1) (AID 1645880); note: nearly all actives have a fitted effect of over 55% in size; note: potency is the fitted concentration of half-maximal effect
Rap guanine nucleotide exchange factor 3 (Homo sapiens), sequence (O95398 whole entry, looked up): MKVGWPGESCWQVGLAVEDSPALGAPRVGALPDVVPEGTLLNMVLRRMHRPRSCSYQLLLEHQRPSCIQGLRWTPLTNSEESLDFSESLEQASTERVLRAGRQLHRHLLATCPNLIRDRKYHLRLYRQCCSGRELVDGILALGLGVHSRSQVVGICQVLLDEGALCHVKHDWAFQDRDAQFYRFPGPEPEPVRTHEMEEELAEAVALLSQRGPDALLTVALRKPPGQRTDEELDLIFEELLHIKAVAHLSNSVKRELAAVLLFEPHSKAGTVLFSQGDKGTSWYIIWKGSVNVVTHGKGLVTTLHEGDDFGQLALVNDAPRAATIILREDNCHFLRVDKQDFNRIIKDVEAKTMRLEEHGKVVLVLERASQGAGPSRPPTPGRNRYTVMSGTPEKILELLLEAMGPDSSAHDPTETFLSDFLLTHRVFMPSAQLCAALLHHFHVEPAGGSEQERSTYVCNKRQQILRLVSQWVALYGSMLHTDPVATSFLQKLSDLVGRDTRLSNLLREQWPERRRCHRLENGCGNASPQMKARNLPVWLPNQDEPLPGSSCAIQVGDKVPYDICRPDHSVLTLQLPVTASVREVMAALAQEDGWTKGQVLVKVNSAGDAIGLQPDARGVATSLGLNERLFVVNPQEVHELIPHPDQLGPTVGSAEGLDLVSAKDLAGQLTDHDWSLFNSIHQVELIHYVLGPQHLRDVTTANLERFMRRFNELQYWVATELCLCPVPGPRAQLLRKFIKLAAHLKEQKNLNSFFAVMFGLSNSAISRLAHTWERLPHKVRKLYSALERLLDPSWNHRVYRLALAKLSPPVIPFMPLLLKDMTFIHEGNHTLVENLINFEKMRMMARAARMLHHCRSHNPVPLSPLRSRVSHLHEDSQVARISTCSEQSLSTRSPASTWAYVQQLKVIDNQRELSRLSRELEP
How it was run: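 Released BODIPY-GDP fluoresces less than Rap1-bound BODIPY-GDP; the signal is followed at 480/540 nm at 5-min intervals over 30 min, after 5 min at room temperature. Reactions contain 100 nM EPAC1, 250 nM RAP1B-BODIPY-GDP and 50 uM GDP; results are normalized to ATA and DMSO.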

[3] = target: Rap guanine nucleotide exchange factor 3 (Homo sapiens) (UniProt O95398); test: Confirmatory qHTS for agonist of cAMP-regulated guanine nucleotide exchange factor 3 (EPAC1) (AID 1645881);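 note: EPAC1 catalysed release of BODIPY-GDP from Rap1B seen as fluorescence loss; nearly all actives have a fitted effect of over 75% in size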
[4] = target: Rap guanine nucleotide exchange factor 4 (Homo sapiens) (UniProt Q8WZA2); test: Confirmatory qHTS for agonist of cAMP-regulated guanine nucleotide exchange factor 4 (EPAC2) (AID 1645884);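 note: nucleotide exchange releases bodipy-GDP from Rap1 and this lowers its fluorescence; nearly all actives have a fitted effect of over 65% in size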
Rap guanine nucleotide exchange factor 4 (Homo sapiens), sequence (Q8WZA2 whole entry, looked up, the tested form may be a part): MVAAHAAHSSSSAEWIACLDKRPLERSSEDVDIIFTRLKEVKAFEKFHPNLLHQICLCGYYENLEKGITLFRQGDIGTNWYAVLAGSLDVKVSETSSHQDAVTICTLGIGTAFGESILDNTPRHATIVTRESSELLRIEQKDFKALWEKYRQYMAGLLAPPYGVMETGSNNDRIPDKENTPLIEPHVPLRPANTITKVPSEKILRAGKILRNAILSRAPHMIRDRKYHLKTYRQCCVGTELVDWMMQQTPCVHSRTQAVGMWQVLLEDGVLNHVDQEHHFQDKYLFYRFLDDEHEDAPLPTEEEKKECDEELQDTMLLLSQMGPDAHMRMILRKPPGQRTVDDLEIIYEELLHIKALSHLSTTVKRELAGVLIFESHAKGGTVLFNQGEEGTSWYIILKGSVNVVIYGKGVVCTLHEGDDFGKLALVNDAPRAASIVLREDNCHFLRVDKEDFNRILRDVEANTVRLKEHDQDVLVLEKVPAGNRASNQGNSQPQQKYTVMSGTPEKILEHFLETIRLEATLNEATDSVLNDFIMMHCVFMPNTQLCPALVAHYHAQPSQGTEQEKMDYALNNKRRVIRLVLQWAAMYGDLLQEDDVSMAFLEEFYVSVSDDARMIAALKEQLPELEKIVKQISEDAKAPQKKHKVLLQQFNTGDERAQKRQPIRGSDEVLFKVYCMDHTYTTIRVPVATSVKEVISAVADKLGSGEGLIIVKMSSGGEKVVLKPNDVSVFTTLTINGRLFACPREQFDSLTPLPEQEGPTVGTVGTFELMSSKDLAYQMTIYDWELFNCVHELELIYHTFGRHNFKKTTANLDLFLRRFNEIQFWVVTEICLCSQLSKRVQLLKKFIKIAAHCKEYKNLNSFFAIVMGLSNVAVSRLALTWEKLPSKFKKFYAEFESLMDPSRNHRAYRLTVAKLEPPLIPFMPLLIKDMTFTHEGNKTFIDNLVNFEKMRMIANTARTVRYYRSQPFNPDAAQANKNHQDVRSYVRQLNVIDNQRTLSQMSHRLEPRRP

[5] = Primary qHTS for inhibitors of nuclear receptor binding SET domain protein 2 (NSD2) in an RCH-ACV wild type WT cells (2C) (AID 1645877); note: nearly all actives have a fitted effect of over 70% in size; note: potency is the fitted concentration of half-maximal effect
[6] = target: Rap guanine nucleotide exchange factor 4 (Homo sapiens) (UniProt Q8WZA2); test: Confirmatory qHTS for antagonist of cAMP-regulated guanine nucleotide exchange factor 4 (EPAC2) (AID 1645885); note: nearly all actives have a fitted effect of over 25% in size; note: potency is the fitted concentration of half-maximal effect
[7] = target: Rap guanine nucleotide exchange factor 3 (Homo sapiens) (UniProt O95398); test: Counterscreen qHTS for antagonist of cAMP-regulated guanine nucleotide exchange factor 3 (EPAC1) (AID 1645888)
How it was run: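 Measured: fluorescence of BODIPY-GDP bound to Rap1B, which falls as exchange proceeds. Conditions include 50 uM competing GDP, 5 and 30 min reads, and a later cAMP challenge for antagonist detection.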

[8] = target: Catechol O-methyltransferase (Homo sapiens) (UniProt P21964); test: Confirmatory Screen for Target Class Profiling of Small Molecule Inhibitors of Methyltransferases (AID 1745852); conditions: MTase-Glo luminescence, SAH detection, recombinant enzyme; measured here: COMT max response; stronger effect = lower value
Catechol O-methyltransferase (Homo sapiens), sequence (P21964 whole entry, looked up): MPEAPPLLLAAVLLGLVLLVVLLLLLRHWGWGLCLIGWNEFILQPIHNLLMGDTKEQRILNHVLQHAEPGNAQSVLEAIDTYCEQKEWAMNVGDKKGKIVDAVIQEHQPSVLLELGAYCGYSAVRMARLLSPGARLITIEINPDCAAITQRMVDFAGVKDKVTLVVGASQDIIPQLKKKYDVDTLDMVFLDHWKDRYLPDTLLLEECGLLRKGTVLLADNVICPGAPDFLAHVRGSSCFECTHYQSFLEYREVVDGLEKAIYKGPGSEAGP

Compound: C[C@H]1O[C@@H](O[C@H]2[C@@H](O)C[C@H](O[C@H]3[C@@H](O)C[C@H](O[C@H]4CC[C@@]5(C)[C@H](CC[C@@H]6[C@@H]5CC[C@]5(C)[C@@H](C7=CC(=O)OC7)CC[C@]65O)C4)O[C@@H]3C)O[C@@H]2C)C[C@H](O)[C@@H]1O
- Potency [1]: 16.8 nM (active) and 19.2 nM (active)
- Potency [2]: inactive
- outcome [3]: inactive
- outcome [4]: inactive

Compound: Clc1cccc(N2CCNCC2)c1
- Potency [1]: inactive
- Potency [5]: inactive

Compound: CC1NCCOC1c1ccccc1 (stereo not given)
- Potency [1]: inactive
- Potency [5]: inactive

Compound: CO[C@]12CC[C@@]3(C[C@@H]1[C@](C)(O)C(C)(C)C)[C@@H]1Cc4ccc(O)c5c4[C@@]3(CCN1CC1CC1)[C@H]2O5
- Potency [1]: 6.05 µM (active)
- Potency [5]: 6.79 µM (active)

Compound: Clc1ccc(COC(Cn2ccnc2)c2ccc(Cl)cc2Cl)cc1 (stereo not given)
- outcome [3]: inactive
- outcome [4]: inactive
- Potency [6]: 44.1 µM (active) and inactive
- outcome [7]: inactive

Compound: O=C(O)c1ccc2[nH]cc(CCCCN3CC=C(c4ccccc4)CC3)c2c1
- Potency [1]: inactive

Compound: CCN(CC)CCN1C(=O)CN=C(c2ccccc2F)c2cc(Cl)ccc21
- Potency [1]: inactive

Compound: CCN(C(C)=O)c1cccc(-c2ccnc3c(C#N)cnn23)c1
- Potency [1]: inactive

Compound: COc1ccc(Cc2nccc3cc(OC)c(OC)cc23)cc1OC
- Potency [1]: 11.8 µM (active)

Compound: Cn1cc(C2=C(c3cn(C4CCN(Cc5ccccn5)CC4)c4ccccc34)C(=O)NC2=O)c2ccccc21
- Potency [1]: inactive and 16.4 µM (active)

Compound: CN1C[C@H](CNC(=O)OCc2ccccc2)C[C@@H]2c3cccc4c3c(cn4C)C[C@H]21
- activity [8]: -5.5%

Compound: CN(C)CCN(C)CCc1ccc(Cl)c(Cl)c1
- Potency [1]: inactive

Compound: CC(=O)[C@H]1CC[C@H]2[C@@H]3CC[C@H]4C[C@H](O)CC[C@]4(C)[C@H]3C(=O)C[C@]12C
- Potency [5]: inactive

Compound: CCOP(=S)(OCC)Oc1cc(C)nc(C(C)C)n1
- Potency [1]: inactive
- Potency [5]: inactive

Compound: Cc1ccc2c(c1)C1CN(C)CCC1N2 (stereo not given)
- Potency [1]: inactive
- Potency [5]: inactive

Compound: FC(F)(F)c1cccc(C2=CCN(CCc3ccc4ccccc4c3)CC2)c1
- Potency [1]: inactive
- Potency [5]: inactive

Compound: CC(C)(N)Cc1ccc(Cl)cc1
- Potency [1]: inactive

Compound: Clc1ccc(CCC(Cn2ccnc2)Sc2c(Cl)cccc2Cl)cc1 (stereo not given)
- Potency [1]: 18.8 µM (active) and 18.6 µM (active)
- Potency [5]: 11.9 µM (active) and 20.9 µM (active)

Compound: O=c1oc2ccccc2c(O)c1C(CC(O)c1ccc(-c2ccc(Br)cc2)cc1)c1ccccc1 (stereo not given)
- Potency [1]: inactive
- Potency [2]: 15.7 µM (active)
- outcome [3]: inactive
- outcome [4]: inactive
- Potency [6]: 44.1 µM (active)

Compound: CCC(=O)C(CC(C)N(C)C)(c1ccccc1)c1ccccc1 (stereo not given)
- Potency [1]: 34.7 µM (active)
- Potency [5]: 30.9 µM (active)

Compound: CNC(=O)N1N=C(c2ccc(N)cc2)c2cc3c(cc2CC1C)OCO3 (stereo not given)
- Potency [1]: 3.65 µM (active)
- Potency [5]: 2.05 µM (active)

Compound: C[C@]12C/C(=C/O)C(=O)C[C@@H]1CC[C@@H]1[C@@H]2CC[C@@]2(C)[C@H]1CC[C@]2(C)O
- Potency [1]: 13.3 µM (active)
- Potency [5]: 23.7 µM (active)

Compound: N[C@@H](Cc1ccc(Oc2cc(I)c(O)c(I)c2)c(I)c1)C(=O)O
- Potency [1]: inactive
- Potency [5]: inactive

Compound: CCN(CC)CCOC(=O)C(O)(c1ccccc1)c1ccccc1
- Potency [1]: inactive

Compound: O=C(NC(O)C(Cl)(Cl)Cl)NC(O)C(Cl)(Cl)Cl (stereo not given)
- Potency [1]: inactive
- Potency [5]: inactive

Compound: C=C1C[C@@H]2[C@H](CC[C@]3(C)C(=O)CC[C@@H]23)[C@@]2(C)C=CC(=O)C=C12
- Potency [1]: 16.8 µM (active) and 26.3 µM (active)

Compound: CC[N+](CC)(CC)CC
- Potency [1]: inactive
- Potency [5]: inactive
- activity [8]: 2.75%

Compound: CCC(COC(=O)c1cc(OC)c(OC)c(OC)c1)(c1ccccc1)N(C)C (stereo not given)
- Potency [1]: inactive
- Potency [5]: inactive

Compound: NP(N)(=O)NC(=O)c1ccc(F)cc1
- Potency [1]: inactive
- Potency [5]: inactive

Source: PubChem BioAssay (NCATS)
